PNC inhibitor – High Content Assay for Compounds that inhibit the Assembly of the Perinucleolar Compartment; PC3M PTB-GFP, PNC prevalence imaging, 16 h; active compounds read low; activity change (PNC), negative = inhibition, % at 10 µM; AID 2417, 2010; actives 3.1% (n = 140,000);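 active = readout at or below -70, meaning at least 70% loss of cells showing the perinucleolar compartment, a nuclear body marking cancer cells; inconclusive = readout between -30 and a set limit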
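Compounds are pinned in duplicate onto adhered PC3M cells stably expressing GFP-tagged PTB and incubated 16 h at 37 C. Cells are then fixed, nuclei stained with Hoechst, and PNC-positive cells counted.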
IMPase inh – qHTS Assay for Identifying the Cell-Membrane Permeable IMPase Inhibitors. Inositol monophosphatase 1 (Rattus norvegicus), P97697. CHO-M1 cells, IP1 accumulation, HTRF TR-FRET ratio. inhibition (IP1 accumulation), % at 46.1 µM. 120,000 tested, under 10 active; active = well fitted curve in the direction sought with a large enough effect in the signal ratio, not every such curve was filed as active; inconclusive = small, poorly fitted or top-dose-only effect, or a change in a side signal; inactive = no such curve, though single readings can be large or run the other way; the % refers to the signal ratio;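 also: cells stimulated with carbachol in lithium chloride buffer; higher means more IMPase inhibition seen as more IP1 and lower FRET ratio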
Target sequence (P97697 whole entry, looked up): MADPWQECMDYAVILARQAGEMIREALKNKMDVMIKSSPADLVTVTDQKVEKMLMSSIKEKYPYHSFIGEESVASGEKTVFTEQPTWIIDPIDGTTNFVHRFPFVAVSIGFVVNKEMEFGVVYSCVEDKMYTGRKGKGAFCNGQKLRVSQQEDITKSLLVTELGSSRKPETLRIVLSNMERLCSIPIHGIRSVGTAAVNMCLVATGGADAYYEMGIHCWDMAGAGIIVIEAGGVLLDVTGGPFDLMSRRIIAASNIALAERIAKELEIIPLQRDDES
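In this qHTS, compounds (final up to 46 uM) act on CHO-M1 cells that are then activated through the M1 receptor with carbachol, in pH 7.4 buffer containing 50 mM LiCl, for 30 min. IP1 accumulation is quantified by the IP-One immunoassay.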
IMPase Li cell – qHTS Assay for Identifying the Cell-Membrane Permeable IMPase Inhibitors: Potentiation with Lithium; CHO-M1 cells, IP1 TR-FRET (IP-One), carbachol + lithium; Potency, µM (titrated, usually from 59.4 µM), hits mostly inhibitors; actives 0.35% (n = 210,000);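 also: IP1 builds up when IMPase is blocked and the TR-FRET signal falls; nearly all actives have a fitted effect of over 50% in size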
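CHO cells stably expressing M1 receptor (2000/well, cultured 16–30 h) treated 30 min at 37C with compound plus low lithium. Cytosolic IP1 by TR-FRET (665/620 ratio and 620 channel) after 10 min lysis; AC50 by Hill fit.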
HPGD block – qHTS Assay for Inhibitors of HPGD (15-Hydroxyprostaglandin Dehydrogenase); Potency, µM, usual class: inhibitors; 15-hydroxyprostaglandin dehydrogenase [NAD(+)] (Homo sapiens), P15428; actives 4.3% (n = 150,000); purified HPGD, NADH fluorescence kinetic, PGE2 substrate; active = well fitted inhibition curve with a large enough effect, not every such curve was filed as active; inconclusive = small, poorly fitted or top-dose-only effect, or another doubt; inactive = no such curve, though single readings can be large or run the other way
Target sequence (P15428 whole entry, looked up): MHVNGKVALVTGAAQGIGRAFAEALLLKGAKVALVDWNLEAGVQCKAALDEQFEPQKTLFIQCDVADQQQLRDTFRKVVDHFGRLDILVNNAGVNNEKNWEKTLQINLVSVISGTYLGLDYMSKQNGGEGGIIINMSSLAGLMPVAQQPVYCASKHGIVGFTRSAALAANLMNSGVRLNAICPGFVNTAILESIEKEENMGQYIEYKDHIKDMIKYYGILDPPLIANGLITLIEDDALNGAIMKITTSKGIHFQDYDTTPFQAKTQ
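20 nM HPGD preincubated 15 min at room temperature with compound in 50 mM Tris-HCl pH 8, 0.01% Tween 20. Started with 1 mM NAD+ and 30 uM prostaglandin E2; NADH fluorescence (360/450 nm) read 5 times over 30-s intervals, last minus first.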
ALOX12 inhib – qHTS Assay for Inhibitors of 12-hLO (12-human lipoxygenase); Potency, µM (doses to about 57.1 µM), hits mostly inhibitors; purified 12-hLO, xylenol orange hydroperoxide absorbance; Polyunsaturated fatty acid lipoxygenase ALOX12 (Homo sapiens), P18054; AID 1452, 2008; actives 0.12% (n = 150,000); also: nearly all actives have a fitted effect of over 55% in size
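150 nM 12hLO, 25 mM Hepes pH 7.0 + 0.01% Triton X-100; cpd preinc 15 min RT; 40 uM arachidonic acid, 30 min RT; Fe-XO 30 min; A573/A405 ratio as read-out.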
15-hLO-2 inh – qHTS Assay for Inhibitors of 15-hLO-2 (15-human lipoxygenase 2) | Polyunsaturated fatty acid lipoxygenase ALOX15B (Homo sapiens), O15296 | purified 15hLO-2, xylenol orange hydroperoxide absorbance | Potency, µM (doses to about 57.1 µM), usual class: inhibitors | actives 0.56% (n = 110,000) | AID 881, 2007; also: nearly all actives have a fitted effect of over 60% in size
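Read-out: hydroperoxide product oxidises ferrous iron, measured as xylenol orange complex via the 573-to-405 nm absorbance ratio after 30 min. Reaction: 50 nM enzyme, 15 min compound preincubation, 45 uM arachidonic acid, 90 min RT, Hepes pH 7.5 with Triton X-100.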
Numbers stand for hits; n = inactive; u = inconclusive; x = no result given; [ ] = remark or other dose. Rows were chosen to be rich in hits. Some 5.3% of all compounds tested hit in one or more screens of this group. Unless noted, calls follow the shape of the dose curve; as a rule, active = well fitted curve in the direction sought with a large enough effect; inconclusive = small, poorly fitted or top-dose-only effect, or another doubt; inactive = no such curve, though single readings can be large; an effect the other way counts as inactive or inconclusive.

SMILES	PNC inhibitor	IMPase inh	IMPase Li cell	HPGD block	ALOX12 inhib	15-hLO-2 inh
O=C(CSCc1ccco1)NC1CCCC1	u	x	n	28.2µM	n	x
COc1ccc2c(C)c(C(=O)O)oc2c1	u	n	n	n	n	n
CC1CCCCN1S(=O)(=O)c1ccc(S(=O)(=O)N2CCN(c3ccc(F)cc3)CC2)cc1 (stereo not drawn)	-113.8	n	n	n	n	n
S=c1[nH]nc(-c2ccccc2)c2ccccc12	x	x	n	x	x	x
CC(C)Cc1csc(NC(=O)c2ccccc2Cl)c1C(=O)O	n	x	n	14.1µM	n	x
COc1ccc(S(=O)(=O)Nc2cc(C)c(O)c(S(=O)(=O)c3ccccc3)c2)cc1	-102	n	n	n	n	n
COC(=O)c1nnn(CC(=O)NC(=O)Nc2cccc(C)c2C)c1C(=O)OC	-113	x	n	n	n	x
CCOC(=O)c1c(C)n(C)c2ccc(OC)c(NC(=O)CN3CCSCC3)c12	-104.9	n	n	n	n	n
Cc1ccc(C(=O)Nc2ccc(Cc3ccncc3)cc2)cc1[N+](=O)[O-]	n	n	n	n	n	n
CN(C)CCN1C(=O)C(O)=C(C(=O)c2cc3ccccc3o2)C1c1ccccn1 (stereo not drawn)	u	n	u	n	n	n
C=Cc1c(C)c2cc3[nH]c(cc4nc(cc5nc(cc1[nH]2)C(C)=C5CCC(=O)O)C(CCC(=O)O)=C4C)c(C)c3C=C	x	n	n	n	n	20µM
CCCOc1ccc(CNC(=O)Cn2c(=O)oc3ccccc32)cc1	u	u	n	n	n	n
Cc1c(Cl)cccc1NC(CC(=O)c1ccccc1)C(=O)O (stereo not drawn)	-83.3	x	n	n	n	x
CCn1cc(CNC(=S)Nc2cccc(Cl)c2C)cn1	x	x	n	x	x	x
COc1cccc(-c2cc3nc(-c4ccccc4)cc(N4CCC5(CC4)OCCO5)n3n2)c1	n	n	11.2µM	u	n	n
O=C(C1=C[C@@H]2[C@H]3C(=O)N(c4ccccc4)C(=O)[C@H]3[C@@H](C(=O)c3ccc(Cl)cc3)N2C=C1)c1ccccc1	n	x	n	n	n	x
O=C(CCCCCN1C(=O)c2ccccc2C1=O)NCc1ccco1	n	n	n	11.2µM	n	n
Nc1nc(-c2ccc3c(c2)CCO3)cs1	x	x	n	x	x	x
Nc1nnc(Cc2ccccc2)s1	n	n	n	n	n	n
CN(C)S(=O)(=O)c1cccc(NC(=O)CN2C(=O)NC(CCc3ccccc3)C2=O)c1 (stereo not drawn)	x	x	n	x	x	x
CCOC(=O)N1CCN(c2c(NCc3ccccc3OC)c(=O)c2=O)CC1	n	n	n	15.8µM	n	n
O=C(Cn1c(COc2ccccc2)nc2ccccc21)Nc1cc(Cl)cc(Cl)c1	-100	x	n	n	n	x
CCCCC(=O)NCc1ccc(Cl)cc1	n	x	n	14.1µM	n	x
Cc1ccc(-n2nnnc2C(Cl)(Cl)c2nnnn2-c2ccc(C)cc2)cc1	n	n	n	3.5µM	n	n
COc1ccc2c(c1OC)C(=O)N1N=C(c3ccc(O)cc3)CC21 (stereo not drawn)	n	n	n	n	n	n
SMILES	PNC inhibitor	IMPase inh	IMPase Li cell	HPGD block	ALOX12 inhib	15-hLO-2 inh
CCOC(=O)c1cc(-c2ccccc2)sc1NC(=O)COC(=O)c1ccc(Cl)c(S(N)(=O)=O)c1	x	x	13µM	x	x	x
O=C(NCc1ccco1)C1CC2CCC1C2 (stereo not drawn)	n	n	n	16µM	n	n
Cc1ccc(-c2nc(NC(=O)CSc3cc(C)c4ccccc4n3)ns2)cc1	n	n	n	13µM	n	x
Nc1nc(SCC(=O)NCc2ccc3c(c2)OCO3)n[nH]1	x	x	n	x	x	x
N#CC(c1ccc(O)cc1)N1CCOCC1 (stereo not drawn)	-102.8	n	n	n	n	x
Cc1ccc(NS(=O)(=O)c2ccc3nc(-c4ccccc4)[nH]c3c2)c(Cl)c1	x	n	x	x	x	x
COc1ccc(-n2c(SCCC(C)C)nc3sc4c(c3c2=O)CC(C(C)C)OC4)cc1 (stereo not drawn)	x	n	x	x	x	x
N#Cc1cccc(-c2cc(NCc3cccs3)ncn2)c1	x	x	n	u	n	n
CSc1nc(N)c2ncn([C@@H]3O[C@H](COP(=O)(O)OP(=O)(O)OP(=O)(O)O)[C@H](O)[C@H]3O)c2n1	x	x	n	n	x	x
Cc1cccn2c(/C=N/OCc3ccc(F)cc3)c(-c3ccc(Cl)cc3)nc12	-108.8	n	n	u	n	n
O=C(Nc1ccc(Cl)cc1C(=O)NCC1CCCO1)c1ccc(Cl)cc1Cl (stereo not drawn)	n	n	n	n	n	x
CCOc1ccc(NS(=O)(=O)c2c(C)nc3sc(CC)nn3c2=O)cc1	x	n	x	x	x	x
CC(C)C(NC(=O)C12CC3CC(CC(C3)C1)C2)C(=O)NC1=NCCS1 (stereo not drawn)	n	n	n	n	n	n
O=C(Cc1cccs1)NCc1ccccc1F	n	n	n	25µM	n	n
COc1ccc(NC(=O)/C=C\c2ccc(Cl)cc2)cc1	x	n	x	x	n	n
COC(=O)c1c(NC(=O)c2cccnc2Cl)sc(C(=O)N(C)C)c1C	u	x	n	n	n	x
Cc1ccccc1CSCC(=O)NC1CCCC1	n	n	n	17.8µM	n	n
O=C(O)c1cc([N+](=O)[O-])c(N2CCCC2)c([N+](=O)[O-])c1	n	n	n	n	n	x
CCOC(=O)CC(=O)CSc1ccc2nnc(-c3ccc(C)cc3)n2n1	n	n	n	13µM	n	n
COc1ccc(CNc2nc(SCC(=O)NCc3ccco3)nc3ccccc23)cc1	u	n	n	10µM	n	x
O=C(CCl)Nc1ccc(Oc2cnc3ccccc3n2)cc1	n	n	n	n	n	n
Cc1ccc(-n2nnnc2SCC(=O)N2CCN(C(=O)c3ccco3)CC2)c(C)c1	-83	n	n	n	n	n
O=C(/C=C/c1ccc(F)cc1)NCCc1ccc2c(c1)OCCO2	u	n	n	n	n	x
CC(=S)c1c(C)cc2cc(C)ccn12	n	x	n	n	n	x
c1csc(-c2nn3c(C4COc5ccccc5O4)nnc3s2)c1 (stereo not drawn)	n	n	n	8.9µM	n	n
COc1ccc(OC)c(NC(=O)c2ccc(CSc3ncccn3)cc2)c1	x	x	n	x	x	x
CCOC(=O)c1c(C)c(C(=O)Nc2ccc3c(c2)OCCO3)c(C)n1CC	n	n	n	n	n	n
O=C(NCc1ccccc1)c1ccc(Br)o1	n	x	n	12.6µM	n	x
